Test results from PubChem BioAssay (Tox21).
Inconclusive results are not listed. Calls of active or inactive are those of the source. Unless noted, calls come from the whole dose curve; as a rule, active = well fitted curve in the direction sought with a large enough effect in the repeat runs; inconclusive = weak or mixed curves; inactive = no such curve, though single readings can be large; an effect the other way counts as inactive or inconclusive.

Experiments:
[1] = A CellTox Green Cytotoxicity Assay to monitor cytotoxicity in HepG2 cells - 24 hour (AID 1224878); note: nearly all actives have a fitted effect of over 45% in size
Procedure, shortened: (§1)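 Fluorescent DNA-binding dye, 600 HepG2 cells/well, 5 h preincubation then compound in DMSO; same plates read at 0–40 h, 37 C.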

[2] = A CellTox Green Cytotoxicity Assay to monitor cytotoxicity in HepG2 cells - 40 hour (AID 1224879); note: nearly all actives have a fitted effect of over 40% in size
Procedure, shortened: as §1

[3] = qHTS RealTime-Glo MT Cell Viability Assay in HEK293 cells - 0 hour (AID 1224880); note: top concentration of the series differs between compounds; nearly all actives have a fitted effect of over 45% in size
Procedure, shortened: (§2)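 Measured as luminescence from the same continuously cultured HEK293 wells at successive time points (0, 8, 16, 24, 32, 40 h) after compound addition. Reagent present from seeding; dosing at 5 h; incubation 37 C.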

[4] = A CellTox Green Cytotoxicity Assay to monitor cytotoxicity in HEK293 cells - 32 hour (AID 1224881); note: nearly all actives have a fitted effect of over 40% in size
Procedure, shortened: (§3)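 Homogeneous no-lysis format: HEK293 cell suspension mixed with CellTox Green reagent, seeded, incubated 5 h at 37 C/5% CO2, then dosed by pintool with compound in DMSO.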

[5] = A CellTox Green Cytotoxicity Assay to monitor cytotoxicity in HepG2 cells - 0 hour (AID 1224882); note: nearly all actives have a fitted effect of over 35% in size
Procedure, shortened: as §1

[6] = A CellTox Green Cytotoxicity Assay to monitor cytotoxicity in HepG2 cells - 32 hour (AID 1224883); note: nearly all actives have a fitted effect of over 50% in size
Procedure, shortened: as §1

[7] = qHTS RealTime-Glo MT Cell Viability Assay in HepG2 cells - 16 hour (AID 1224885); note: nearly all actives have a fitted effect of over 50% in size
Procedure, shortened: (§4)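 Viability was tracked continuously by NanoLuc luminescence from prosubstrate reduced by living HepG2 cells, at successive time points over 40 h of compound exposure. Cells with reagent were preincubated 5 h at 37 °C before compound addition.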

[8] = qHTS RealTime-Glo MT Cell Viability Assay in HEK293 cells - 24 hour (AID 1224886); note: top concentration of the series differs between compounds; nearly all actives have a fitted effect of over 50% in size
Procedure, shortened: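 Viability tracked continuously by luminescence as live cells reduce a prosubstrate for NanoLuc; HEK293 cells preincubated 5 h, compound-treated at 37 C, and read at 0, 8, 16, 24, 32 and 40 h.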

[9] = qHTS RealTime-Glo MT Cell Viability Assay in HEK293 cells - 8 hour (AID 1224887); note: top concentration of the series differs between compounds; nearly all actives have a fitted effect of over 50% in size
Procedure, shortened: as §2

[10] = qHTS assay to identify small molecule antagonists of the estrogen receptor alpha (ER-alpha) signaling pathway using the BG1 cell line in the presence of 0.1 nM 17-beta-estradiol - cell viability counter screen (AID 1259241); note: nearly all actives have a fitted effect of over 40% in size
Procedure, shortened: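 Viability in VM7Luc4E2 cells after 22 hr compound exposure under 0.1 nM 17beta-estradiol stimulation, by CellTiter-Fluor.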

[11] = qHTS assay to identify small molecule antagonists of the androgen receptor (AR) signaling pathway using the MDA cell line in the presence of 0.5 nM R1881 - cell viability counter screen (AID 1259242); note: nearly all actives have a fitted effect of over 45% in size
Procedure, shortened: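 Human breast carcinoma MDA-kb2 cells, cultured without CO2, receive compounds alongside 0.5 nM (final) R1881 agonist. After 16 hr at 37C, viability is taken as live-cell protease signal.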

[12] = target: Estrogen receptor (Homo sapiens) (UniProt P03372); test: qHTS assay to identify small molecule antagonists of the estrogen receptor alpha (ER-alpha) signaling pathway using the BG1 cell line in the presence of 0.1 nM 17-beta-estradiol (AID 1259244); note: nearly all actives have a fitted effect of over 50% in size
Chain of Estrogen receptor (Homo sapiens) (P03372 whole entry, looked up): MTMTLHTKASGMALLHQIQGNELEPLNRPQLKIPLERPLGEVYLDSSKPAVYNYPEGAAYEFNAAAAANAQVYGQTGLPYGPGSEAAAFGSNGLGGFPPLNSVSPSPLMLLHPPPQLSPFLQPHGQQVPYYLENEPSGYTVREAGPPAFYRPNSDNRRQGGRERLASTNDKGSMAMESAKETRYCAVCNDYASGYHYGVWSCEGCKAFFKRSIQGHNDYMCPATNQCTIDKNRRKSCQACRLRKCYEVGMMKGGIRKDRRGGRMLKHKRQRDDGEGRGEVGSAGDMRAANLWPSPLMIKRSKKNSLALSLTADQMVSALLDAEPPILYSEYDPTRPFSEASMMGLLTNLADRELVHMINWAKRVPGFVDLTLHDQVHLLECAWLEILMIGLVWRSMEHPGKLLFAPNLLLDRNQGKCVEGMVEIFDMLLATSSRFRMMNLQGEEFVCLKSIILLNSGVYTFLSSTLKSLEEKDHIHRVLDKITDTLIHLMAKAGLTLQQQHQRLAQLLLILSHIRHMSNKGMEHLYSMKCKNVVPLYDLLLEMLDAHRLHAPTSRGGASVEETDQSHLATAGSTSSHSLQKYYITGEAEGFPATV
Procedure, shortened: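 Seeding of stripped-serum-adapted VM7Luc4E2 cells, 24 h attachment, compound transfer, then 0.1 nM final 17beta-estradiol; after 22 h incubation, ONE-Glo reagent and luminescence reading.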

[13] = qHTS assay to identify small molecule HDAC inhibitors (AID 1259364);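 note: wild-type HCT-116 cells with endogenous class I/II HDAC activity; top concentration of the series differs between compounds; nearly all actives have a fitted effect of over 45% in size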
Procedure, shortened: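 After a 2 hr compound incubation (37C, 5% CO2), HCT-116 cells seeded at 1,500/well the day before received HDAC-Glo reagent; signal read as luminescence after 30 min at room temperature.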

[14] = qHTS assay to identify small molecule HDAC inhibitors - cell viability counter screen (AID 1259365)
Procedure, shortened: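 Cytotoxicity was gauged in wild-type HCT-116 cells after a brief 2hr treatment with DMSO-dissolved compounds at 37C and 5% CO2, using CellTiter-Glo luminescence developed for 30min at room temperature.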

[15] = A CellTox Green Cytotoxicity Assay to monitor cytotoxicity in HEK293 cells - 16 hour (AID 1224888); note: nearly all actives have a fitted effect of over 35% in size
Procedure, shortened: as §3

[16] = qHTS RealTime-Glo MT Cell Viability Assay in HepG2 cells - 0 hour (AID 1224889); note: nearly all actives have a fitted effect of over 50% in size
Procedure, shortened: as §4

[17] = A CellTox Green Cytotoxicity Assay to monitor cytotoxicity in HepG2 cells - 8 hour (AID 1224890); note: nearly all actives have a fitted effect of over 45% in size
Procedure, shortened: as §1

[18] = A CellTox Green Cytotoxicity Assay to monitor cytotoxicity in HEK293 cells - 8 hour (AID 1224884); note: nearly all actives have a fitted effect of over 35% in size
Procedure, shortened: as §3

[19] = qHTS assay to identify small molecule phospholipidosis (PLD) inducers (AID 1259344; active = well fitted curve in the direction sought with a large enough effect; an effect the other way counts as inactive or inconclusive)
Procedure, shortened: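 Read-out is LipidTOX Red fluorescence (ex 595/em 615) imaged in HepG2 cells after 24 h compound exposure at 37 C, with Hoechst nuclear counterstain (ex 352/em 461) allowing per-cell normalisation.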

[20] = target: Androgen receptor (Homo sapiens) (UniProt P10275); test: qHTS assay to identify small molecule antagonists of the androgen receptor (AR) signaling pathway using the MDA cell line in the presence of 0.5 nM R1881 (AID 1259243); note: nearly all actives have a fitted effect of over 50% in size; note: potency is the fitted concentration of half-maximal effect
Chain of Androgen receptor (Homo sapiens) (P10275 whole entry, looked up): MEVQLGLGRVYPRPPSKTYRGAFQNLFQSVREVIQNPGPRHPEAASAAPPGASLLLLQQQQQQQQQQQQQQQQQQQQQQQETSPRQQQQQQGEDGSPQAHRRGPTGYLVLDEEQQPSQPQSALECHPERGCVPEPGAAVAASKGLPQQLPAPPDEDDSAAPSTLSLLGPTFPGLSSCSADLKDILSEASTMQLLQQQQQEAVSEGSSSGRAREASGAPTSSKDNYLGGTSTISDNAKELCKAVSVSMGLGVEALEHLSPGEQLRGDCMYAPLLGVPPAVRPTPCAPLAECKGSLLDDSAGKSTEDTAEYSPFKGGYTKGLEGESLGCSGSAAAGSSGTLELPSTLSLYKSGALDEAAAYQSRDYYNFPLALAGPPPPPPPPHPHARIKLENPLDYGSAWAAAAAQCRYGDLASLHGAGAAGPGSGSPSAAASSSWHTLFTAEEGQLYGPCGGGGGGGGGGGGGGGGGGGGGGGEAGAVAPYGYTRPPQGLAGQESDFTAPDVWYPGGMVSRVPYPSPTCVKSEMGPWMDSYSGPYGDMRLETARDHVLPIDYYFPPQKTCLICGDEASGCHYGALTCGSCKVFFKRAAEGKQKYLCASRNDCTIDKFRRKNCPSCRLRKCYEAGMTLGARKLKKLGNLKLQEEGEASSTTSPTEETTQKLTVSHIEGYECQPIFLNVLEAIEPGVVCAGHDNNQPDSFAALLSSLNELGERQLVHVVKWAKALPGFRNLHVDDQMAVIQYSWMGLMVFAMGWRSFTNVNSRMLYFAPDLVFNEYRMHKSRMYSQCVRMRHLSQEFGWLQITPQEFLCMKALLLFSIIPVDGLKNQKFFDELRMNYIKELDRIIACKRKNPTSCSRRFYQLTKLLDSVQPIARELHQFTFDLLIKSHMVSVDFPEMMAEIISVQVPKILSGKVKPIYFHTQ
Procedure, shortened: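 Cells: MDA-kb2 (MMTV-luc). Stimulus: 0.5 nM R1881. Time: 16 hr, 37C, no CO2. Detection: ONE-Glo luminescence after 30 min at RT.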
% is set by controls: 0 for no effect and ±100 for the full control effect.

CC(CC(=O)Cl)CC(C)(C)C (configuration not stated)
inactive: Potency [1] | Potency [2] | Potency [3] | Potency [4] | Potency [5] | Potency [6] | outcome [7] | outcome [8] | outcome [9] | outcome [10] | outcome [11] | outcome [12] | Potency [13] | outcome [14]

O=C1Nc2ccccc2C1=O
inactive: Potency [1] | Potency [2] | Potency [3] | Potency [4] | Potency [5] | Potency [6] | outcome [7] | Potency [15] | Potency [16] | Potency [17] | outcome [10] | outcome [11] | outcome [14]

Cc1cc2c(cc1CC(=O)c1sccc1S(=O)(=O)Nc1onc(C)c1Cl)OCO2
inactive: Potency [1] | Potency [2] | Potency [4] | Potency [5] | Potency [6] | outcome [7] | outcome [8] | outcome [9] | Potency [15] | Potency [17] | outcome [10] | outcome [11] | outcome [12] | Potency [13] | outcome [14]

CC(=O)Nc1ccc(S(=O)(=O)Nc2cc(C)on2)cc1
inactive: Potency [2] | Potency [3] | Potency [4] | Potency [5] | Potency [6] | Potency [18] | outcome [7] | outcome [8] | outcome [9] | Potency [15] | Potency [16] | Potency [17] | outcome [10] | outcome [11] | outcome [12] | PLD induction [19] 3.97% [at 7.66 µM] | Potency [13] | outcome [14]

CCCC(C)C(O)CC (configuration not stated)
inactive: Potency [1] | Potency [2] | Potency [3] | Potency [4] | Potency [5] | Potency [6] | outcome [7] | outcome [8] | outcome [9] | Potency [15] | Potency [17] | outcome [10] | outcome [11] | Potency [13] | outcome [14]

Cc1cc(C)c(N)c(Cl)c1
inactive: Potency [1] | Potency [2] | Potency [3] | Potency [4] | Potency [5] | Potency [6] | outcome [7] | outcome [8] | outcome [9] | Potency [16] | Potency [17] | outcome [10] | outcome [11] | outcome [12] | outcome [14]

O=S(=O)(O)c1cc(I)c(O)c2ncccc12
inactive: Potency [2] | Potency [3] | Potency [4] | Potency [5] | Potency [6] | Potency [18] | outcome [7] | outcome [8] | outcome [9] | Potency [15] | Potency [16] | Potency [17] | outcome [10] | outcome [11] | Potency [19] | Potency [13] | outcome [14]

CCc1ncc(C)[nH]1
inactive: Potency [2] | Potency [3] | Potency [4] | Potency [5] | Potency [6] | Potency [18] | outcome [7] | outcome [8] | outcome [9] | Potency [15] | Potency [16] | Potency [17] | outcome [10] | outcome [11] | Potency [20] | Potency [13] | outcome [14]

C=CCOC(=O)CCCCCCCC
inactive: Potency [1] | Potency [2] | Potency [3] | Potency [4] | Potency [5] | Potency [6] | outcome [7] | outcome [8] | outcome [9] | Potency [15] | Potency [16] | Potency [17] | outcome [11] | Potency [13] | outcome [14]

CCCc1ncc(C(=O)O)s1
inactive: Potency [1] | Potency [2] | Potency [3] | Potency [4] | Potency [5] | Potency [6] | outcome [7] | outcome [8] | outcome [9] | Potency [16] | Potency [17] | outcome [10] | outcome [11] | Potency [20] | Potency [13] | outcome [14]

O=C(OOC(=O)c1ccccc1)c1ccccc1
inactive: Potency [1] | Potency [2] | Potency [4] | Potency [5] | Potency [6] | Potency [18] | outcome [7] | Potency [15] | Potency [16] | Potency [17] | outcome [11] | Potency [19] | Potency [13] | outcome [14]

O=S(=O)(O)c1ccc(Cl)cc1
inactive: Potency [1] | Potency [2] | Potency [3] | Potency [4] | Potency [5] | Potency [6] | outcome [7] | outcome [8] | outcome [9] | Potency [15] | Potency [16] | outcome [10] | outcome [11] | outcome [12] | outcome [14]

CC(=O)O[C@@H]1CC2C3CCc4cc(OC(=O)c5ccccc5)ccc4C3CCC2(C)[C@H]1OC(C)=O (some centres not stated)
active: Potency [20] 10.6 µM
inactive: Potency [1] | Potency [2] | Potency [3] | Potency [4] | Potency [5] | Potency [6] | outcome [7] | outcome [8] | outcome [9] | Potency [15] | outcome [10] | outcome [11] | outcome [12] | Potency [13] | outcome [14]

C=COCCCCO
inactive: Potency [1] | Potency [2] | Potency [3] | Potency [4] | Potency [5] | Potency [6] | outcome [7] | outcome [8] | outcome [9] | Potency [16] | Potency [17] | outcome [10] | outcome [11] | outcome [14]

CNC(C)=O
inactive: Potency [2] | Potency [3] | Potency [4] | Potency [5] | Potency [6] | Potency [18] | outcome [7] | outcome [8] | outcome [9] | Potency [15] | Potency [16] | Potency [17] | outcome [10] | outcome [11] | outcome [12] | Potency [13] | outcome [14]

CCCCS
inactive: Potency [1] | Potency [2] | Potency [3] | Potency [5] | Potency [6] | Potency [18] | outcome [7] | outcome [8] | outcome [9] | Potency [16] | Potency [17] | outcome [10] | outcome [11] | outcome [12] | Potency [13] | outcome [14]
